Source: PubChem BioAssay AID1159580 (chemical genetic matrix, 2015)
About 2,000 (36%) of roughly 5,500 compounds were called active. Another 18% or so got no clear call; they are omitted. No stated cut-off is given here; in the data, active means normalized growth mostly below about 0.91 (no sharp cut-off); inconclusive means no clear call, values can overlap the other calls; inactive means mostly above about 0.92. This is one part of the list.

Test: chemical genetic growth profiling, strain panel (AID 1159580);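 further: tested at 20 µM; growth read once vehicle control cultures reached saturation at 30 °C; 1 = growth at the plate median or of vehicle wells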
Conditions: growth OD

Measured: normalized growth

COC1=CC(=O)OC(CCc2ccc(OC)c(OC)c2)C1 (stereo unspecified)
inactive: S. cerevisiae deletion strains, locus YAL013W, strain DEP1, stronger effect = lower value 0.988 | S. cerevisiae deletion strains, locus YBR021W, strain FUR4, stronger effect = lower value 0.991 | S. cerevisiae deletion strains, locus YBR229C, strain ROT2, stronger effect = lower value 1.01 | S. cerevisiae deletion strains, locus YCL029C, strain bik1, stronger effect = lower value 1.03 | S. cerevisiae deletion strains, locus YDL035C, strain GPR1, stronger effect = lower value 1.01 | S. cerevisiae deletion strains, locus YDL074C, strain BRE1, stronger effect = lower value 1.02 | S. cerevisiae deletion strains, locus YDL101C, strain DUN1, stronger effect = lower value 1.01 | S. cerevisiae deletion strains, locus YDL134C, strain PPH21, stronger effect = lower value 1 | S. cerevisiae deletion strains, locus YDL185W, strain tfp1, stronger effect = lower value 1.02 | S. cerevisiae deletion strains, locus YDL192W, strain arf1, stronger effect = lower value 1.02 | S. cerevisiae deletion strains, locus YDR101C, strain arx1, stronger effect = lower value 1.01 | S. cerevisiae deletion strains, locus YDR150W, strain NUM1, stronger effect = lower value 1.01 | S. cerevisiae deletion strains, locus YDR162C, strain NBP2, stronger effect = lower value 1.01 | S. cerevisiae deletion strains, locus YDR318W, strain mcm21, stronger effect = lower value 1.01 | S. cerevisiae deletion strains, locus YDR388W, stronger effect = lower value 1.01 | S. cerevisiae deletion strains, locus YDR502C, strain sam2, stronger effect = lower value 1.01 | S. cerevisiae deletion strains, locus YEL061C, strain CIN8, stronger effect = lower value 1.01 | S. cerevisiae deletion strains, locus YER110C, stronger effect = lower value 1.02 | S. cerevisiae deletion strains, locus YER155C, strain BEM2, stronger effect = lower value 1.01 | S. cerevisiae deletion strains, locus YER167W, strain BCK2, stronger effect = lower value 1.02 | S. cerevisiae deletion strains, locus YGL078C, strain dbp3, stronger effect = lower value 1.02 | S. cerevisiae deletion strains, locus YGL086W, strain mad1, stronger effect = lower value 1.02 | S. cerevisiae deletion strains, locus YGL248W, strain PDE1, stronger effect = lower value 1.01 | S. cerevisiae deletion strains, locus YGR078C, strain PAC10, stronger effect = lower value 1.01 | S. cerevisiae deletion strains, locus YGR135W, strain pre9, stronger effect = lower value 1.01 | S. cerevisiae deletion strains, locus YGR229C, strain SMI1, stronger effect = lower value 1 | S. cerevisiae deletion strains, locus YGR252W, strain gcn5, stronger effect = lower value 1 | S. cerevisiae deletion strains, locus YHR030C, strain SLT2, stronger effect = lower value 1.01 | S. cerevisiae deletion strains, locus YHR079C, strain IRE1 (second series), stronger effect = lower value 1.01 | S. cerevisiae deletion strains, locus YHR094C, strain hxt1, stronger effect = lower value 1.01 | S. cerevisiae deletion strains, locus YHR129C, strain ARP1, stronger effect = lower value 1.01 | S. cerevisiae deletion strains, locus YHR200W, strain rpn10, stronger effect = lower value 1.01 | S. cerevisiae deletion strains, locus YIL066C, strain RNR3, stronger effect = lower value 1 | S. cerevisiae deletion strains, locus YIL073C, strain SPO22, stronger effect = lower value 1.07 | S. cerevisiae deletion strains, locus YIL125W, strain kgd1, stronger effect = lower value 1.02 | S. cerevisiae deletion strains, locus YIR030C, strain dcg1, stronger effect = lower value 1.01 | S. cerevisiae deletion strains, locus YJL095W, strain BCK1, stronger effect = lower value 1.02 | S. cerevisiae deletion strains, locus YJL134W, strain LCB3, stronger effect = lower value 1 | S. cerevisiae deletion strains, locus YJL168C, strain set2, stronger effect = lower value 1 | S. cerevisiae deletion strains, locus YJL187C, strain SWE1 (second series), stronger effect = lower value 1.01 | S. cerevisiae deletion strains, locus YJR043C, strain POL32, stronger effect = lower value 1.02 | S. cerevisiae deletion strains, locus YJR075W, strain HOC1, stronger effect = lower value 1.02 | S. cerevisiae deletion strains, locus YKL009W, strain mrt4, stronger effect = lower value 1.03 | S. cerevisiae deletion strains, locus YKL068W, stronger effect = lower value 1.01 | S. cerevisiae deletion strains, locus YKL085W, strain MDH1 (second series), stronger effect = lower value 1.01 | S. cerevisiae deletion strains, locus YKL085W, strain MDH1, stronger effect = lower value 1.01 | S. cerevisiae deletion strains, locus YKL190W, strain CNB1, stronger effect = lower value 1.01 | S. cerevisiae deletion strains, locus YKR001C, strain vps1, stronger effect = lower value 1.04 | S. cerevisiae deletion strains, locus YLR039C, strain RIC1, stronger effect = lower value 1.07 | S. cerevisiae deletion strains, locus YLR058C, strain SHM2, stronger effect = lower value 1.01 | S. cerevisiae deletion strains, locus YLR102C, strain apc9, stronger effect = lower value 1.01 | S. cerevisiae deletion strains, locus YLR262C, strain YPT6, stronger effect = lower value 1.07 | S. cerevisiae deletion strains, locus YLR268W, strain sec22, stronger effect = lower value 1.01 | S. cerevisiae deletion strains, locus YLR330W, strain CHS5, stronger effect = lower value 1.01 | S. cerevisiae deletion strains, locus YLR342W, strain FKS1 (second series), stronger effect = lower value 1.01 | S. cerevisiae deletion strains, locus YLR371W, strain rom2, stronger effect = lower value 1.01 | S. cerevisiae deletion strains, locus YLR418C, strain cdc73, stronger effect = lower value 1.01 | S. cerevisiae deletion strains, locus YML016C, strain PPZ1, stronger effect = lower value 1.01 | S. cerevisiae deletion strains, locus YML032C, strain rad52, stronger effect = lower value 1.04 | S. cerevisiae deletion strains, locus YML124C, strain tub3, stronger effect = lower value 1.02 | S. cerevisiae deletion strains, locus YMR078C, strain ctf18, stronger effect = lower value 1.02 | S. cerevisiae deletion strains, locus YMR223W, strain ubp8, stronger effect = lower value 1.02 | S. cerevisiae deletion strains, locus YMR263W, strain SAP30, stronger effect = lower value 1.01 | S. cerevisiae deletion strains, locus YMR307W, strain GAS1, stronger effect = lower value 1.03 | S. cerevisiae deletion strains, locus YNL067W, strain RPL9B, stronger effect = lower value 1.01 | S. cerevisiae deletion strains, locus YNL128W, strain TEP1, stronger effect = lower value 1.01 | S. cerevisiae deletion strains, locus YNL153C, strain GIM3, stronger effect = lower value 1.01 | S. cerevisiae deletion strains, locus YNL233W, strain BNI4, stronger effect = lower value 1 | S. cerevisiae deletion strains, locus YNL250W, strain rad50, stronger effect = lower value 1.01 | S. cerevisiae deletion strains, locus YNL271C, strain bni1, stronger effect = lower value 1.01 | S. cerevisiae deletion strains, locus YNL298W, strain CLA4, stronger effect = lower value 1.02 | S. cerevisiae deletion strains, locus YNL307C, strain MCK1, stronger effect = lower value 1.01 | S. cerevisiae deletion strains, locus YNL322C, strain KRE1, stronger effect = lower value 1.01 | S. cerevisiae deletion strains, locus YNR052C, strain pop2, stronger effect = lower value 1.02 | S. cerevisiae deletion strains, locus YOL006C, strain TOP1, stronger effect = lower value 1.09 | S. cerevisiae deletion strains, locus YOL012C, strain htz1 1.25 | S. cerevisiae deletion strains, locus YOL147C, strain pex11, stronger effect = lower value 1.01 | S. cerevisiae deletion strains, locus YOR061W, strain CKA2, stronger effect = lower value 1.01 | S. cerevisiae deletion strains, locus YOR069W, strain VPS5, stronger effect = lower value 1 | S. cerevisiae deletion strains, locus YOR136W, strain idh2, stronger effect = lower value 1.02 | S. cerevisiae deletion strains, locus YOR144C, strain elg1, stronger effect = lower value 1.02 | S. cerevisiae deletion strains, locus YOR184W, strain ser1, stronger effect = lower value 1.03 | S. cerevisiae deletion strains, locus YOR316C, strain cot1, stronger effect = lower value 1.02 | S. cerevisiae deletion strains, locus YPL055C, strain LGE1, stronger effect = lower value 1.02 | S. cerevisiae deletion strains, locus YPL241C, strain CIN2, stronger effect = lower value 1 | S. cerevisiae deletion strains, locus YPR119W, strain clb2, stronger effect = lower value 1.01 | S. cerevisiae deletion strains, locus YPR141C, strain kar3, stronger effect = lower value 1.03 | S. cerevisiae deletion strains, locus YPR163C, strain tif3, stronger effect = lower value 1.02 | S. cerevisiae deletion strains, locus YPR167C, strain met16, stronger effect = lower value 1.02 | S. cerevisiae deletion strains, strain wtn01, stronger effect = lower value 1.01 | S. cerevisiae strains, strain wild type, stronger effect = lower value 0.999
